In PubChem BioAssay AID1159580 (chemical genetic matrix, 2015):
In all, about 5,500 compounds went through this assay and about 2,000 (36%) were called active. Roughly 18% stayed inconclusive and do not appear here. Cut-off read from the data, not from the text of the source: active = normalized growth mostly below about 0.91 (no sharp cut-off); inconclusive = no clear call, values can overlap the other calls; inactive = mostly above about 0.92. Some of the results follow.

Experiment: chemical genetic growth profiling, strain panel (AID 1159580);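 note: tested at 20 µM; growth read once vehicle control cultures reached saturation at 30 °C; 1 = growth at the plate median or of vehicle wells; lower values mean less growth of the strain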
Settings: growth OD

Measured: normalized growth

C[C@@H]1CC2C3CCC4=CC(=O)C=C[C@]4(C)[C@@]3(F)[C@@H](O)C[C@]2(C)[C@@]1(O)C(=O)COP(=O)(O)O (stereo partly drawn)
inactive: S. cerevisiae deletion strains, locus YJR066W, strain TOR1, stronger effect = lower value 0.95 | S. cerevisiae deletion strains, locus YJR075W, strain HOC1, stronger effect = lower value 1.02 | S. cerevisiae deletion strains, locus YKL009W, strain mrt4, stronger effect = lower value 1 | S. cerevisiae deletion strains, locus YKL068W, stronger effect = lower value 1.01 | S. cerevisiae deletion strains, locus YKL085W, strain MDH1 (second series), stronger effect = lower value 1.05 | S. cerevisiae deletion strains, locus YKL085W, strain MDH1, stronger effect = lower value 1.05 | S. cerevisiae deletion strains, locus YKL160W, strain elf1, stronger effect = lower value 0.965 | S. cerevisiae deletion strains, locus YKR001C, strain vps1, stronger effect = lower value 0.997 | S. cerevisiae deletion strains, locus YKR026C, strain gcn3, stronger effect = lower value 0.966 | S. cerevisiae deletion strains, locus YKR091W, strain srl3, stronger effect = lower value 0.982 | S. cerevisiae deletion strains, locus YLL001W, strain dnm1, stronger effect = lower value 0.931 | S. cerevisiae deletion strains, locus YLL026W, stronger effect = lower value 0.986 | S. cerevisiae deletion strains, locus YLL041C, strain sdh2, stronger effect = lower value 0.97 | S. cerevisiae deletion strains, locus YLR027C, strain aat2, stronger effect = lower value 0.975 | S. cerevisiae deletion strains, locus YLR039C, strain RIC1, stronger effect = lower value 1.02 | S. cerevisiae deletion strains, locus YLR058C, strain SHM2, stronger effect = lower value 1.01 | S. cerevisiae deletion strains, locus YLR102C, strain apc9, stronger effect = lower value 0.993 | S. cerevisiae deletion strains, locus YLR113W, strain HOG1, stronger effect = lower value 0.977 | S. cerevisiae deletion strains, locus YLR221C, strain rsa3, stronger effect = lower value 1.01 | S. cerevisiae deletion strains, locus YLR258W, strain gsy2, stronger effect = lower value 1 | S. cerevisiae deletion strains, locus YLR262C, strain YPT6 (second series), stronger effect = lower value 0.959 | S. cerevisiae deletion strains, locus YLR262C, strain YPT6, stronger effect = lower value 1.01 | S. cerevisiae deletion strains, locus YLR268W, strain sec22, stronger effect = lower value 0.996 | S. cerevisiae deletion strains, locus YLR320W, strain mms22, stronger effect = lower value 1.01 | S. cerevisiae deletion strains, locus YLR330W, strain CHS5, stronger effect = lower value 1.01 | S. cerevisiae deletion strains, locus YLR342W, strain FKS1 (second series), stronger effect = lower value 1.01 | S. cerevisiae deletion strains, locus YLR342W, strain FKS1, stronger effect = lower value 0.959 | S. cerevisiae deletion strains, locus YLR357W, strain rsc2, stronger effect = lower value 0.957 | S. cerevisiae deletion strains, locus YLR370C, strain arc18, stronger effect = lower value 0.972 | S. cerevisiae deletion strains, locus YLR371W, strain rom2, stronger effect = lower value 0.994 | S. cerevisiae deletion strains, locus YLR384C, strain iki3, stronger effect = lower value 0.959 | S. cerevisiae deletion strains, locus YLR418C, strain cdc73, stronger effect = lower value 1.01 | S. cerevisiae deletion strains, locus YML016C, strain PPZ1, stronger effect = lower value 1 | S. cerevisiae deletion strains, locus YML032C, strain rad52, stronger effect = lower value 0.991 | S. cerevisiae deletion strains, locus YML120C, strain ndi1, stronger effect = lower value 0.97 | S. cerevisiae deletion strains, locus YML124C, strain tub3, stronger effect = lower value 0.993 | S. cerevisiae deletion strains, locus YMR058W, strain fet3, stronger effect = lower value 0.978 | S. cerevisiae deletion strains, locus YMR078C, strain ctf18, stronger effect = lower value 0.987 | S. cerevisiae deletion strains, locus YMR125W, strain sto1, stronger effect = lower value 0.933 | S. cerevisiae deletion strains, locus YMR129W, stronger effect = lower value 0.987 | S. cerevisiae deletion strains, locus YMR205C, strain PFK2, stronger effect = lower value 0.981 | S. cerevisiae deletion strains, locus YMR223W, strain ubp8, stronger effect = lower value 1.01 | S. cerevisiae deletion strains, locus YMR231W, strain pep5, stronger effect = lower value 0.957 | S. cerevisiae deletion strains, locus YMR263W, strain SAP30, stronger effect = lower value 1.01 | S. cerevisiae deletion strains, locus YMR307W, strain GAS1, stronger effect = lower value 1.09 | S. cerevisiae deletion strains, locus YNL067W, strain RPL9B, stronger effect = lower value 1.01 | S. cerevisiae deletion strains, locus YNL071W, strain lat1, stronger effect = lower value 0.985 | S. cerevisiae deletion strains, locus YNL153C, strain GIM3, stronger effect = lower value 0.998 | S. cerevisiae deletion strains, locus YNL183C, strain NPR1, stronger effect = lower value 0.955 | S. cerevisiae deletion strains, locus YNL209W, strain ssb2, stronger effect = lower value 0.986 | S. cerevisiae deletion strains, locus YNL233W, strain BNI4, stronger effect = lower value 1.02 | S. cerevisiae deletion strains, locus YNL248C, strain rpa49, stronger effect = lower value 0.987 | S. cerevisiae deletion strains, locus YNL250W, strain rad50, stronger effect = lower value 0.993 | S. cerevisiae deletion strains, locus YNL271C, strain bni1, stronger effect = lower value 1.01 | S. cerevisiae deletion strains, locus YNL298W, strain CLA4, stronger effect = lower value 1.02 | S. cerevisiae deletion strains, locus YNL307C, strain MCK1, stronger effect = lower value 0.995 | S. cerevisiae deletion strains, locus YNL322C, strain KRE1 (second series), stronger effect = lower value 0.963 | S. cerevisiae deletion strains, locus YNR049C, strain mso1, stronger effect = lower value 0.98 | S. cerevisiae deletion strains, locus YNR052C, strain pop2, stronger effect = lower value 1.02 | S. cerevisiae deletion strains, locus YOL006C, strain TOP1, stronger effect = lower value 1.01 | S. cerevisiae deletion strains, locus YOL012C, strain htz1 1.85 | S. cerevisiae deletion strains, locus YOL147C, strain pex11, stronger effect = lower value 1.01 | S. cerevisiae deletion strains, locus YOR001W, strain rrp6, stronger effect = lower value 0.946 | S. cerevisiae deletion strains, locus YOR061W, strain CKA2, stronger effect = lower value 1.01 | S. cerevisiae deletion strains, locus YOR069W, strain VPS5, stronger effect = lower value 1.01 | S. cerevisiae deletion strains, locus YOR070C, strain gyp1, stronger effect = lower value 0.99 | S. cerevisiae deletion strains, locus YOR080W, strain dia2, stronger effect = lower value 0.94 | S. cerevisiae deletion strains, locus YOR083W, strain WHI5, stronger effect = lower value 0.959 | S. cerevisiae deletion strains, locus YOR106W, strain vam3, stronger effect = lower value 0.928 | S. cerevisiae deletion strains, locus YOR136W, strain idh2, stronger effect = lower value 1 | S. cerevisiae deletion strains, locus YOR144C, strain elg1, stronger effect = lower value 0.997 | S. cerevisiae deletion strains, locus YOR184W, strain ser1, stronger effect = lower value 0.99 | S. cerevisiae deletion strains, locus YOR231W, strain MKK1, stronger effect = lower value 1.01 | S. cerevisiae deletion strains, locus YOR265W, strain rbl2, stronger effect = lower value 0.974 | S. cerevisiae deletion strains, locus YOR270C, strain vph1, stronger effect = lower value 1 | S. cerevisiae deletion strains, locus YOR290C, strain snf2, stronger effect = lower value 1.01 | S. cerevisiae deletion strains, locus YOR316C, strain cot1, stronger effect = lower value 1 | S. cerevisiae deletion strains, locus YPL051W, strain arl3, stronger effect = lower value 1.01 | S. cerevisiae deletion strains, locus YPL078C, strain atp4, stronger effect = lower value 0.935 | S. cerevisiae deletion strains, locus YPL106C, strain sse1, stronger effect = lower value 0.966 | S. cerevisiae deletion strains, locus YPL240C, strain hsp82, stronger effect = lower value 0.976 | S. cerevisiae deletion strains, locus YPL256C, strain CLN2, stronger effect = lower value 0.985 | S. cerevisiae deletion strains, locus YPR119W, strain clb2, stronger effect = lower value 0.993 | S. cerevisiae deletion strains, locus YPR141C, strain kar3, stronger effect = lower value 0.994 | S. cerevisiae deletion strains, locus YPR163C, strain tif3, stronger effect = lower value 0.995 | S. cerevisiae deletion strains, locus YPR167C, strain met16, stronger effect = lower value 0.997 | S. cerevisiae deletion strains, strain wtn01, stronger effect = lower value 1 | S. cerevisiae strains, strain wild type, stronger effect = lower value 1.01
